The results in this text go back to PubChem BioAssay AID651965 (National Center for Advancing Translational Sciences (NCATS), 2013).

The whole screen tested about 340,000 compounds, of which about 6,400 (1.9%) were called active. About 4% were inconclusive and are not listed. Many of the other results were omitted from the sample, so actives are more common in it than they were. Values without a mark were called inactive. Calls follow the shape of the dose curve; as a rule, active = well fitted falling curve with a large enough effect; inconclusive = small, poorly fitted or top-dose-only effect; inactive = no such curve, though single readings can be large or run the other way.
Potency is read from the fitted curve at half-maximal effect.

ATP-dependent Clp protease proteolytic subunit (Bacillus subtilis (strain 168)), sequence (P80244 whole entry, looked up): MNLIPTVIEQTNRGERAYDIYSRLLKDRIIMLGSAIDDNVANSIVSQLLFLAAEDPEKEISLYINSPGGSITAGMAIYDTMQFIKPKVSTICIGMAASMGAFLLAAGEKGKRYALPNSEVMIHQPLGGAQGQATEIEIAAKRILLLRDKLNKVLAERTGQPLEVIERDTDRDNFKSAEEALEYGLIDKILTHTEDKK

This test concerns the target ATP-dependent Clp protease proteolytic subunit (Bacillus subtilis (strain 168)) (UniProt P80244). As to the kind of experiment: qHTS Assay for Activators of ClpP. Also: the source files actives as falling curves though it sought activators and does not explain the sign; nearly all actives have a fitted effect of over 65% in size. Particulars: purified B. subtilis ClpP, FRET peptide cleavage, 20 min; series mostly up to 57.5 µM; activity change, negative = active: at the top concentration. In a few lines:
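FRET quenching reversal measured ClpP activation: 10 microg/mL B. subtilis ClpP at pH 8 with the FRET-FV decapeptide, read at 430 nm after 320 nm excitation. The 20-min minus 0-min signal was scaled between DMSO/no-enzyme wells and ADEP (5.8 microM final).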
In general terms: qHTS replaces the single test concentration by a dilution series.
`O=C(c1ccco1)N(Cc1cccs1)c1ccc(O)cc1`: the “activity change, negative = active” value is -3.06%.
As for `CCc1nc2c(OCCOc3ccc(F)cc3)cccn2c1N(C)C(=O)c1ccccc1F`, the “activity change, negative = active” value was 0.272%.
Still for that read-out and setting: the value for `Cc1occc1C(=O)Nc1cccc(S(=O)(=O)N2CCOCC2)c1` was 1.54%; that for `CCCCOc1ccc(NC(=O)c2cc3c(n(-c4ccc(Cl)cc4)c2=O)CCCC3=O)cc1` was 0.294%.
Turning to `CCN1C(=O)[C@H]2[C@@H](c3ccc(-c4ccc(OC)cc4)cc3)N[C@@](Cc3ccccc3)(C(=O)OC)[C@H]2C1=O`, the “activity change, negative = active” value was 1.06%.
Regarding `O=C1NCC(Nc2ccccc2)C(=O)N1` (stereo not given), the Potency is 12.6 µM (active).
Regarding `CC(=O)Nc1cnc(-c2ccc(O)cc2C)cn1`, the “activity change, negative = active” value was -2.26%.
Turning to `CCOC(=O)CSC1=Nc2ccccc2C2=NC(CCC(=O)NCc3ccc(F)cc3)C(=O)N12` (stereo not given), the “activity change, negative = active” value was 4.54%.
For the compound `Cc1cccc(CN2CCN(C3CN(Cc4ccccc4)S(=O)(=O)C3)CC2)c1` (stereo not given), the “activity change, negative = active” value is 1.14%.
On the same count and under the same terms, the value for `Cc1ccc2c(c1)c1ncn(Cc3ccc(F)cc3)c(=O)c1n2C` was 3.72%.
Take `O=C(NCc1ccc2c(c1)OCO2)c1c(O)nc2sccn2c1=O`: the “activity change, negative = active” value was -1.8%.
On the same count and under the same terms, then `Cc1cn([C@H]2C[C@H](O)[C@@H](/C=C/C(=O)NCCCc3ccccc3)O2)c(=O)[nH]c1=O`, with -2.25%.
With `Cc1cccc(C)c1-n1nnnc1C(CCc1ccccc1)N1CCN(C/C=C/c2ccccc2)CC1` (stereo not given), the “activity change, negative = active” value was 2.81%.
Regarding `O=C(Nc1ccc(-c2nnc(-c3ccccc3)o2)cc1)C1CCCO1` (stereo not given), the Potency was 12.6 µM (active).
As for `CCOC(=O)[C@]12CCCC=C1N(Cc1cccc3ccccc13)C(=O)[C@H](CC(=O)NCC13CC4CC(CC(C4)C1)C3)C2`, the “activity change, negative = active” value was -3.53%.
Still for that read-out and setting: the value for `COc1cc(CNc2ncnc3c2ncn3[C@H]2CN(Cc3cccs3)C[C@@H](CO)O2)cc(OC)c1OC` was -1.33%.
The same measure, in the same setting: the value for `CN(CCc1ccccn1)C1CCCN(S(=O)(=O)c2ccccc2Cl)C1` (stereo not given) was -2.82%.
`Nc1ccc2nn(-c3ccc(Cl)cc3)nc2c1`: the “activity change, negative = active” value was 7.76%.
Still for that read-out and setting: then `CCc1nc2c(OCc3ccc(F)c(F)c3)cccn2c1N(C)C(=O)c1ccco1`, with -1.58%.
Turning to `CC(CCc1ccccc1)NC(=O)c1cnc(Cl)c(Cl)c1` (stereo not given), the “activity change, negative = active” value was -7.38%.
Take `CCN(Cc1ccccc1)C(=O)c1cn(-c2cccc(OC)c2)c(=O)c2ccccc12`: the “activity change, negative = active” value was -15%.
For the compound `CCCCC[C@H](C)N1C[C@@H](COCc2ccccc2)Oc2cc(N3CC[C@@H](N(C)C)C3)ccc2S1(=O)=O`, the “activity change, negative = active” value was -20.4%.
On to `COc1ccc(CC(=O)Nc2ccc(-c3nnc(-c4ccccc4)o3)cc2)cc1`, for which the Potency was 7.08 µM (active).
On to `CC(C)c1cc(C(=O)N(C)C2CCCN(Cc3ccccc3F)C2)n(C)n1` (stereo not given), for which the “activity change, negative = active” value was -0.736%.
Still for that read-out and setting: the value for `COc1ccc(Cl)cc1-c1cc(C(=O)Nc2cc(OC)c(OC)c(OC)c2)[nH]n1` was -0.634%; that for `O=C(CC[C@H]1O[C@@H](n2ccc(=O)[nH]c2=O)[C@H](O)[C@@H]1O)N[C@H](Cc1ccccc1)C(=O)NCc1ccco1` was -1.61%; that for `CC1(C(=O)NCc2ccco2)Cc2c(-c3ccc4c(c3)OCO4)ccnc2O1` (stereo not given) was 4.97%.
Regarding `COc1ccc(N2C(=O)c3cccc4cccc(c34)C2=O)nn1`, the Potency was 15.8 µM (active).
On to `CCN1CCN(c2ccc(/C=C/c3ccnc4ccccc34)cc2)CC1`, for which the “activity change, negative = active” value was -1.67%.
For `CCN(Cc1ccncc1)C(=S)Nc1ccccc1C`, the “activity change, negative = active” value is -1.5%.
As for `COc1ccc(-c2nc(SCC(=O)N3CCOCC3)n[nH]2)cc1`, the Potency is 15.8 µM (active).
In the case of `CC(c1ccco1)N(C(=O)COc1ccccc1[N+](=O)[O-])c1ccccn1` (stereo not given), the Potency is 15.8 µM (active).
As for `O=C(/C=C/c1ccc(Cl)cc1)Nc1ccc(S(=O)(=O)Nc2ncccn2)cc1`, the “activity change, negative = active” value is 1.87%.
`Cc1nn(-c2ncc(C(F)(F)F)cc2Cl)c(=O)n1-c1ccccc1`: the “activity change, negative = active” value is -3.4%.
On the same count and under the same terms, the value for `OC[C@@H]1CN(Cc2ccc(F)cc2)C[C@H](n2cnc3c(NC4CCCC4)ncnc32)O1` was -1.01%.
On to `O=S1(=O)CC(N2CCN(Cc3ccccc3F)CC2)CN1Cc1cn(Cc2ccccc2)nn1` (stereo not given), for which the “activity change, negative = active” value was 0.896%.
With `CCc1ccc(Oc2coc3cc(OC(=O)c4cc5ccccc5oc4=O)ccc3c2=O)cc1`, the “activity change, negative = active” value was -6.78%.
On to `CCn1c(C)cc(=O)cc1-c1ccc(Cl)cc1`, for which the “activity change, negative = active” value is 0.84%.
On the same count and under the same terms, then `COc1cccc(-c2ccc3c(c2)N(Cc2ccccc2OC)C(=O)C(C)S3)c1` (stereo not given), with -0.0272%; and `CC1(C(=O)NCC2CCOCC2)Cc2c(-c3cccc(C(N)=O)c3)ccnc2O1` (stereo not given), with -12.4%.
Still for that read-out and setting: then `O=C1NC[C@H](CCCCN2C[C@H](Cc3ccc(O)cc3)N(CC3CCCCC3)C(=O)C2=O)N(CCc2ccccc2)C1=O`, with 1.1%.
With `Cc1cc(=O)[nH]c(SCc2ccc(Cl)cc2)n1`, the “activity change, negative = active” value is 0.425%.
In the case of `CCCn1c(=N)c(C(=O)NCc2ccccc2)cc2c(=O)n3cccc(C)c3nc21`, the “activity change, negative = active” value is 4.76%.
On to `CCOC(=O)C1=C(N)N(c2ccc(C)cc2)C2=C(C(=O)CCC2)C1c1cccs1` (stereo not given), for which the “activity change, negative = active” value was -0.469%.
On the same count and under the same terms, the value for `Cc1nnc(SCC(=O)NCCOc2ccc(Cl)cc2)n1-c1ccccc1` was -4.45%; that for `CN1CCN(C(=O)c2ccc(-c3cc4nc(NCc5cccnc5)n(C)c(=O)c4s3)cc2)CC1` was 4.86%.
With `CN(C)c1cc[n+](Cc2ccccc2)cc1`, the “activity change, negative = active” value was -0.0614%.
For `Clc1ccccc1SCc1nc2ccccc2[nH]1`, the “activity change, negative = active” value was -2.24%.
On to `CC(C)C[C@H]1CNC(=S)N1C[C@H]1CCCN1C[C@H](Cc1ccc(O)cc1)N1C[C@H](Cc2ccc(O)cc2)N(CC2CCCCC2)C1=S`, for which the “activity change, negative = active” value was 1.83%.
On to `CCc1ccc([C@@H]2CC(=O)[C@@H]3CN(S(=O)(=O)c4ccc(C)cc4)[C@H](c4ccc(Cl)cc4)C[C@@H]3N2S(=O)(=O)c2ccc(C)cc2)cc1`, for which the “activity change, negative = active” value was -0.494%.
`O=C(Cn1c(-c2ccccn2)nc2ccccc21)NCCN1CCOCC1`: the Potency was 28.2 µM (active).
For the compound `O=C(/C=C/c1cccs1)NCc1cccnc1`, the Potency is 35.5 µM (active).
`Cc1cc2nc(-c3ccc(F)cc3)c(Cc3ccsc3)n2c(C)c1Br`: the “activity change, negative = active” value is -3.99%.
Consider `CCc1ccc(-c2cc(C(=O)NCc3ccco3)c3ccccc3n2)s1`, for which the Potency is 28.2 µM (active).
In the case of `CCOc1ccc(S(=O)(=O)NCCC(=O)NCC2CCCO2)cc1` (stereo not given), the “activity change, negative = active” value is -0.322%.
With `Cc1c(CCO)sc[n+]1CC(=O)c1ccc2ccccc2c1`, the “activity change, negative = active” value was 3.84%.
On the same count and under the same terms, the value for `CC(C)CCOc1ccc(C(=O)Nc2cc(S(=O)(=O)N3CCOCC3)ccc2N2CCOCC2)cc1` was 0.109%.
Same read-out and setting: then `O=C1[C@H]2[C@@H](c3ccc(C(F)(F)F)cc3)N[C@]3(CCCN(Cc4ccc(Cl)cc4)C3=O)[C@H]2C(=O)N1Cc1ccccc1`, with 1.88%.
As to `Cc1cccn2c(=O)c3cc(C(=O)N4COCC4(C)C)n(C)c3nc12`, the Potency was 28.2 µM (active).
On to `CN(C)c1ccc(/C=C/c2sc3ccccc3[n+]2CCCCBr)cc1`, for which the “activity change, negative = active” value is 0.0357%.
Still for that read-out and setting: then `CCOC(=O)c1c(-c2ccccc2)oc2ccc(OCC(N)=O)cc12`, with 4%.
For `Cc1nc2sc(C)c(C)n2c(=O)c1S(=O)(=O)NCCc1ccc(Cl)cc1`, the Potency is 3.98 µM (active).
With `FC(F)(F)c1cccc(-c2cc3ccccc3nc2N2CCCC2)c1`, the Potency is 31.6 µM (active).
With `Cc1ccc(C(=O)NC(=S)NCc2cccnc2)cc1`, the “activity change, negative = active” value was 0.84%.
`C=CCc1cccc2cc(C(=O)OCC)c(=O)oc12`: the Potency is 35.5 µM (active).
